According to PubChem BioAssay (Tox21):
Where “and” joins values, the source holds several entries; their conditions need not be identical. Equal values may be shown once. Results filed as inconclusive are left out. The source holds several records for some structures; these can differ, active in one and inactive in another. Calls of active or inactive are those of the source. Calls follow the shape of the dose curve; as a rule, active = well fitted curve in the direction sought with a large enough effect in the repeat runs; inconclusive = weak or mixed curves; inactive = no such curve, though single readings can be large; an effect the other way counts as inactive or inconclusive.

What was measured:
[1] = A CellTox Green Cytotoxicity Assay to monitor cytotoxicity in HEK293 cells - 40 hour (AID 1224871); also: nearly all actives have a fitted effect of over 45% in size; also: potency is read from the fitted curve at half-maximal effect
Procedure, shortened: (§1)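 Real-time, in one plate: 600 HEK293 cells/well with dead-cell DNA dye, pinned compound after 5 h, 37 C incubation over 40 h; viable cells give no appreciable fluorescence.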

[2] = qHTS RealTime-Glo MT Cell Viability Assay in HEK293 cells - 16 hour (AID 1224872); also: nearly all actives have a fitted effect of over 50% in size; also: potency is read from the fitted curve at half-maximal effect
Procedure, shortened: (§2)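 Cells + reagent dispensed (600 cells/well, HEK293) → 5 h at 37 C/5% CO2 → 23 nL compound in DMSO pinned → 40 h at 37 C → luminescence read at 0, 8, 16, 24, 32, 40 h.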

[3] = qHTS RealTime-Glo MT Cell Viability Assay in HepG2 cells - 8 hour (AID 1224873); also: nearly all actives have a fitted effect of over 55% in size
Procedure, shortened: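 HepG2 cells (600/well) mixed with RealTime-Glo MT reagent, settled 5 h at 37 C/5% CO2 before compound addition. Nonlytic NanoLuc luminescence from viable-cell prosubstrate reduction read repeatedly during 40 h treatment at 37 C.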

[4] = A CellTox Green Cytotoxicity Assay to monitor cytotoxicity in HEK293 cells - 24 hour (AID 1224875); also: nearly all actives have a fitted effect of over 45% in size; also: potency is read from the fitted curve at half-maximal effect
Procedure, shortened: as §1

[5] = A CellTox Green Cytotoxicity Assay to monitor cytotoxicity in HepG2 cells - 16 hour (AID 1224876); also: nearly all actives have a fitted effect of over 45% in size; also: potency is read from the fitted curve at half-maximal effect
Procedure, shortened: (§3)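 Cytotoxicity was tracked as dead-cell DNA fluorescence in HepG2 cells treated with test compounds at 37 C; each time-point value comes from one kinetic series spanning 0, 8, 16, 24, 32 and 40 h.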

[6] = A CellTox Green Cytotoxicity Assay to monitor cytotoxicity in HepG2 cells - 24 hour (AID 1224878); also: nearly all actives have a fitted effect of over 45% in size; also: potency is read from the fitted curve at half-maximal effect
Procedure, shortened: as §3

[7] = A CellTox Green Cytotoxicity Assay to monitor cytotoxicity in HepG2 cells - 40 hour (AID 1224879); also: nearly all actives have a fitted effect of over 40% in size; also: potency is read from the fitted curve at half-maximal effect
Procedure, shortened: as §3

[8] = qHTS RealTime-Glo MT Cell Viability Assay in HEK293 cells - 0 hour (AID 1224880)
Procedure, shortened: (§4)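 Kinetic, non-lysing viability readout. Seed HEK293 (600/well) with reagent, incubate 5 h at 37 C/5% CO2, pin 23 nL compound in DMSO, incubate at 37 C, read luminescence at 0, 8, 16, 24, 32, 40 h.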

[9] = A CellTox Green Cytotoxicity Assay to monitor cytotoxicity in HEK293 cells - 32 hour (AID 1224881); also: nearly all actives have a fitted effect of over 40% in size; also: potency is read from the fitted curve at half-maximal effect
Procedure, shortened: as §1

[10] = A CellTox Green Cytotoxicity Assay to monitor cytotoxicity in HepG2 cells - 0 hour (AID 1224882); also: nearly all actives have a fitted effect of over 35% in size
Procedure, shortened: as §3

[11] = A CellTox Green Cytotoxicity Assay to monitor cytotoxicity in HepG2 cells - 32 hour (AID 1224883); also: nearly all actives have a fitted effect of over 50% in size; also: potency is read from the fitted curve at half-maximal effect
Procedure, shortened: as §3

[12] = A CellTox Green Cytotoxicity Assay to monitor cytotoxicity in HEK293 cells - 8 hour (AID 1224884); also: nearly all actives have a fitted effect of over 35% in size; also: potency is read from the fitted curve at half-maximal effect
Procedure, shortened: as §1

[13] = qHTS RealTime-Glo MT Cell Viability Assay in HepG2 cells - 16 hour (AID 1224885); also: nearly all actives have a fitted effect of over 50% in size; also: potency is read from the fitted curve at half-maximal effect
Procedure, shortened: (§5)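 Real-time, nonlytic viability: 600 HepG2 cells/well mixed with NanoLuc enzyme plus prosubstrate; 5 h settle, compound (DMSO) added by pintool; luminescence monitored over 40 h at 37 C.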

[14] = qHTS RealTime-Glo MT Cell Viability Assay in HEK293 cells - 24 hour (AID 1224886); also: nearly all actives have a fitted effect of over 50% in size; also: potency is read from the fitted curve at half-maximal effect
Procedure, shortened: as §2

[15] = A CellTox Green Cytotoxicity Assay to monitor cytotoxicity in HEK293 cells - 16 hour (AID 1224888); also: nearly all actives have a fitted effect of over 35% in size; also: potency is read from the fitted curve at half-maximal effect
Procedure, shortened: as §1

[16] = qHTS RealTime-Glo MT Cell Viability Assay in HepG2 cells - 0 hour (AID 1224889); also: nearly all actives have a fitted effect of over 50% in size; also: potency is read from the fitted curve at half-maximal effect
Procedure, shortened: as §5

[17] = A CellTox Green Cytotoxicity Assay to monitor cytotoxicity in HepG2 cells - 8 hour (AID 1224890); also: nearly all actives have a fitted effect of over 45% in size; also: potency is read from the fitted curve at half-maximal effect
Procedure, shortened: as §3

[18] = qHTS RealTime-Glo MT Cell Viability Assay in HEK293 cells - 40 hour (AID 1224874); conditions: RealTime-Glo luminescence; max response: stronger effect = lower value; also: nearly all actives have a fitted effect of over 50% in size; also: potency is read from the fitted curve at half-maximal effect
Procedure, shortened: as §4

[19] = qHTS RealTime-Glo MT Cell Viability Assay in HEK293 cells - 8 hour (AID 1224887); also: nearly all actives have a fitted effect of over 50% in size; also: potency is read from the fitted curve at half-maximal effect
Procedure, shortened: as §4

[20] = qHTS RealTime-Glo MT Cell Viability Assay in HepG2 cells - 32 hour (AID 1224877); also: nearly all actives have a fitted effect of over 55% in size
Procedure, shortened: as §5
% is scaled to controls: 0 for no effect and ±100 for the full control effect.

CO/N=C(/C(=O)OC)c1ccccc1COc1ccccc1C
inactive: Potency [1] | Potency [2] | Potency [3] | Potency [4] | Potency [5] | Potency [6] | Potency [7] | Potency [8] | Potency [9] | Potency [10] | Potency [11] | Potency [12] | Potency [13] | Potency [14] | Potency [15] | Potency [16] | Potency [17]

O=[Se]=O
active: Potency [1] 24.4 µM | Potency [18] 17.3 µM | Potency [7] 19.4 µM | Potency [11] 24.4 µM | Potency [14] 17.3 µM
inactive: Potency [2] | Potency [3] | Potency [4] | Potency [5] | Potency [6] | Potency [8] | Potency [10] | Potency [12] | Potency [13] | Potency [19] | Potency [15] | Potency [16] | Potency [17]

COC1=CC(=O)O[C@@H](CCc2ccccc2)C1
inactive: Potency [1] | Potency [2] | Potency [3] | max response [18] -25.1% | Potency [4] | Potency [5] | Potency [6] | Potency [7] | Potency [9] | Potency [10] | Potency [11] | Potency [12] | Potency [13] | Potency [14] | Potency [15] | Potency [17]

CCOS(C)(=O)=O
inactive: Potency [1] | Potency [2] | Potency [3] | max response [18] -7.66% | Potency [4] | Potency [5] | Potency [6] | Potency [7] | Potency [8] | Potency [9] | Potency [10] | Potency [11] | Potency [12] | Potency [13] | Potency [14] | Potency [19] | Potency [15] | Potency [17]

COc1c(C(C)(C)C)cc([N+](=O)[O-])c(C)c1[N+](=O)[O-]
inactive: Potency [1] | Potency [2] | Potency [3] | max response [18] 1.56% | Potency [4] | Potency [5] | Potency [6] | Potency [7] | Potency [8] | Potency [9] | Potency [10] | Potency [11] | Potency [12] | Potency [13] | Potency [14] | Potency [15] | Potency [16] | Potency [17]

COC(N)=O
inactive: Potency [1] | Potency [2] | Potency [3] | Potency [4] | Potency [5] | Potency [20] | Potency [6] | Potency [7] | Potency [8] | Potency [9] | Potency [10] | Potency [11] | Potency [12] | Potency [13] | Potency [14] | Potency [15] | Potency [16] | Potency [17]

O=C(O)CC(Cl)C(=O)O (stereo unspecified)
inactive: Potency [1] | Potency [2] | Potency [3] | max response [18] 0.924% | Potency [4] | Potency [8] | Potency [9] | Potency [10] | Potency [13] | Potency [14] | Potency [15] | Potency [16] | Potency [17]

C=CC(=O)OCCCCO
inactive: Potency [1] | Potency [2] | max response [18] 18.2% | Potency [4] | Potency [5] | Potency [20] | Potency [6] | Potency [7] | Potency [8] | Potency [9] | Potency [10] | Potency [11] | Potency [12] | Potency [13] | Potency [14] | Potency [15] | Potency [16] | Potency [17]

IC(I)=C(I)I
active: Potency [1] 54.9 µM | Potency [2] 9.77 µM | Potency [18] 6.16 µM | Potency [5] 24.5 µM | Potency [6] 19.5 µM | Potency [7] 12.3 µM | Potency [9] 54.9 µM | Potency [11] 13.8 µM | Potency [12] 54.9 µM | Potency [13] 0.776 µM | Potency [14] 6.92 µM | Potency [19] 17.4 µM | Potency [15] 54.9 µM | Potency [17] 38.9 µM
inactive: Potency [10]

O=C(CCl)c1ccc(Cl)cc1Cl
inactive and 23.9 µM (active): Potency [5] | Potency [6]
inactive: Potency [8] | Potency [10] | Potency [12] | Potency [19] | Potency [15] | Potency [16] | Potency [17]
active: Potency [1] 8.49 µM | Potency [2] 4.25 µM | Potency [18] 17.3 µM and 2.39 µM | Potency [4] 10.7 µM | Potency [7] 23.9 µM | Potency [9] 8.49 µM | Potency [11] 23.9 µM | Potency [14] 4.77 µM
inactive and 16.9 µM (active): Potency [13]

C/C(=C\c1ccccc1)[N+](=O)[O-]
inactive: Potency [3] | Potency [4] | Potency [5] | Potency [8] | Potency [10] | Potency [12] | Potency [15] | Potency [16] | Potency [17]
active: Potency [1] 9.77 µM | Potency [18] 11 µM

O=C(CBr)Nc1ccc(Cl)cc1C(=O)c1ccccc1F
inactive: Potency [1] | Potency [2] | max response [18] -13.4% | Potency [4] | Potency [5] | Potency [20] | Potency [6] | Potency [7] | Potency [8] | Potency [9] | Potency [10] | Potency [11] | Potency [12] | Potency [13] | Potency [14] | Potency [19] | Potency [15] | Potency [17]

OC(c1ccc(Cl)cc1)(c1ccc(Cl)cc1)c1cccnc1
inactive: Potency [1] | Potency [4] | Potency [5] | Potency [6] | Potency [7] | Potency [8] | Potency [9] | Potency [10] | Potency [11] | Potency [12] | Potency [15] | Potency [16] | Potency [17]
active: Potency [2] 38.9 µM | Potency [18] 38.9 µM | Potency [14] 38.9 µM

CC(=O)NC1CCSC1=O (stereo unspecified)
inactive: Potency [1] | Potency [2] | max response [18] -1.76% | Potency [4] | Potency [5] | Potency [6] | Potency [7] | Potency [8] | Potency [9] | Potency [10] | Potency [11] | Potency [12] | Potency [13] | Potency [14] | Potency [19] | Potency [15] | Potency [16] | Potency [17]

CCCCC(O)(Cn1cncn1)c1ccc(Cl)cc1Cl (stereo unspecified)
active: Potency [1] 54.9 µM | Potency [2] 43.6 µM | Potency [18] 43.6 µM | Potency [6] 43.6 µM | Potency [7] 48.9 µM | Potency [9] 54.9 µM | Potency [11] 48.9 µM | Potency [14] 43.6 µM | Potency [16] 24.5 µM
inactive: Potency [8] | Potency [10]

COP(=S)(OC)Oc1ccc([N+](=O)[O-])cc1Cl
inactive: Potency [1] | Potency [3] | max response [18] -20.6% | Potency [4] | Potency [5] | Potency [20] | Potency [6] | Potency [7] | Potency [8] | Potency [9] | Potency [10] | Potency [11] | Potency [12] | Potency [13] | Potency [14] | Potency [15] | Potency [16] | Potency [17]
